In PubChem BioAssay (NCI):
About 79,000 compounds went through this panel and 15% of them were active in at least one assay; those are over-represented in the sample as a whole. Activity calls are given as the source filed them. Rule as the data show it: active = growth inhibition above about 70%; inactive = the rest.

Tests used:
[1] = NCI Yeast Anticancer Drug Screen. Data for the rad52 strain (AID 147);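 also: 0% = growth of vehicle-treated control cultures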; details: S. cerevisiae rad52 mutant growth inhibition, active compounds read high
In short: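 The repair-mutant yeast strain was incubated with compounds, then growth was read and inhibition derived relative to vehicle.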

[2] = NCI Yeast Anticancer Drug Screen. Data for the wt1 strain (AID 149);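 also: 0% = growth of vehicle-treated wt1 cultures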; details: S. cerevisiae wt1 strain (SPY 50644) growth inhibition, active compounds read high
In short: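 Using yeast strain wt1, compound-induced growth inhibition was determined against vehicle-treated cultures.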

[3] = NCI Yeast Anticancer Drug Screen. Data for the rad50EPP+ strain (AID 151);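 also: 0% = growth of vehicle-treated control cultures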; details: S. cerevisiae rad50 mutant strain, active compounds read high
In short: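 Vehicle-normalised growth inhibition; rad50EPP+ yeast strain, altered in DNA damage repair, compound-treated.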

[4] = NCI Yeast Anticancer Drug Screen. Data for the mgt1 strain (AID 153); details: S. cerevisiae mgt1 mutant growth inhibition, active compounds read high
In short: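 Vehicle-normalized growth inhibition is determined in mgt1 yeast, a strain selected for a defined alteration in DNA repair or cell cycle control.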

[5] = NCI Yeast Anticancer Drug Screen. Data for the rad50 strain (AID 155);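 also: 0% = growth of vehicle-only cultures of the same strain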; details: S. cerevisiae rad50 strain growth inhibition, active compounds read high
In short: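 Relative growth inhibition (compound vs vehicle) was measured in yeast with a defined repair-gene alteration.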

[6] = NCI Yeast Anticancer Drug Screen. Data for the mec2-1 strain (AID 157); details: S. cerevisiae mec2-1 strain, active compounds read high
In short: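 Mutant yeast (mec2-1) grown with compound; growth inhibition relative to vehicle control reported.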

[7] = NCI Yeast Anticancer Drug Screen. Data for the rad14 strain (AID 159);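 also: 0% = growth of vehicle-treated control cultures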; details: S. cerevisiae rad14 strain growth inhibition, active compounds read high
In short: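 Screen for anticancer potential: a yeast strain altered in DNA damage repair is grown with compound, and reduced growth is quantified against vehicle controls.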

[8] = NCI Yeast Anticancer Drug Screen. Data for the sgs1 mgt1 strain (AID 161);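 also: 0% = growth of cultures given vehicle only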; details: S. cerevisiae sgs1 mgt1 strain, active compounds read high
In short: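 Yeast cells carrying a defined DNA-repair defect were exposed to test compounds. Growth inhibition was measured relative to vehicle-treated controls.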

[9] = NCI Yeast Anticancer Drug Screen. Data for the CLN2oe strain (AID 163);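 also: 0% = growth of vehicle-only control cultures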; details: S. cerevisiae CLN2oe strain, active compounds read high
In short: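 Compounds are applied to yeast harbouring a defined cell-cycle control change; reduced growth compared with vehicle-treated controls gives the value.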

[10] = NCI Yeast Anticancer Drug Screen. Data for the cln2 rad14 strain (AID 165);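 also: 0% = growth equal to vehicle treated cultures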; details: S. cerevisiae cln2 rad14 strain, active compounds read high
In short: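 Readout is yeast growth inhibition versus vehicle-treated controls, using a strain with cln2 and rad14 alterations exposed to compound.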

[11] = NCI Yeast Anticancer Drug Screen. Data for the bub3 strain (AID 167); details: S. cerevisiae bub3 mutant strain, active compounds read high
In short: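 Screening used yeast with an engineered genetic alteration affecting cell cycle control. Compound-exposed cultures were compared with vehicle cultures, and reduced growth was taken as inhibition.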

[12] = NCI Yeast Anticancer Drug Screen. Data for the wt2 strain (AID 169);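 also: 0% = growth of vehicle-treated yeast cultures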; details: S. cerevisiae wt2 strain growth inhibition, active compounds read high
In short: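 Against vehicle-treated controls, the growth of yeast exposed to each compound was compared, and the inhibition was recorded.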

[13] = NCI Yeast Anticancer Drug Screen. Data for the mlh1 strain (AID 171);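 also: 0% = growth of vehicle-treated control cultures of the same strain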; details: S. cerevisiae mlh1 strain growth inhibition, active compounds read high
In short: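 Measured: yeast growth. Reference: vehicle-treated controls. Organism: strain with a defined alteration affecting DNA damage repair or cell cycle control, treated with compound.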

[14] = NCI Yeast Anticancer Drug Screen. Data for the sgs1 strain (AID 173);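 also: 0% = growth of vehicle-only control cultures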; details: S. cerevisiae sgs1 mutant, active compounds read high
In short: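 Each compound was added to cultures of the altered yeast strain. Growth was recorded, and inhibition was derived by comparison with vehicle controls.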

[15] = NCI Yeast Anticancer Drug Screen. Data for the mlh1 rad18 strain (AID 175); details: S. cerevisiae mlh1 rad18 strain growth inhibition, active compounds read high
In short: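 Genetically defined yeast (DNA repair-deficient) exposed to compounds; growth inhibition determined relative to vehicle.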

[16] = NCI Yeast Anticancer Drug Screen. Data for the rad18 strain (AID 177); details: S. cerevisiae rad18 mutant growth inhibition, active compounds read high
In short: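 Vehicle-treated cultures served as the baseline for scoring compound-induced growth inhibition in DNA-repair-mutant yeast.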

[17] = at 5.0 µM (retest, dose inferred, filed as 0.5)
[18] = at 50.0 µM (retest, dose inferred, filed as 5.0)

Measured: growth inhibition

Nc1ccc(S(=O)(=O)Nc2ccc(Nc3c4ccccc4nc4ccccc34)cc2)cc1
inactive: [1]; at 1.2 µM 21% | [1]; at 3.7 µM 69% | [2]; at 1.2 µM 2% | [2]; at 3.7 µM 19% | [2]; at 11.0 µM 18% | [2]; at 33.0 µM 18% | [2]; at 100.0 µM 43% | [3]; at 1.2 µM 8% | [3]; at 3.7 µM 56% | [4]; at 1.2 µM 4% | [4]; at 3.7 µM 4% | [4]; at 11.0 µM 3% | [4]; at 33.0 µM 13% | [4]; at 100.0 µM 50% | [5]; at 1.2 µM 22% | [5]; at 3.7 µM 66% | [5]; [17] 59% | [6]; at 1.2 µM 0% | [6]; at 3.7 µM 11% | [6]; [17] -24% | [6]; at 11.0 µM 6% | [6]; at 33.0 µM 19% | [6]; [18] 31% | [6]; at 50.0 µM 57.4% | [7]; at 1.2 µM 7% | [7]; at 3.7 µM 18% | [7]; at 11.0 µM 14% | [7]; at 33.0 µM 25% | [7]; at 100.0 µM 58% | [8]; [17] -7% | [8]; [18] 19% | [8]; at 50.0 µM 21% | [9]; at 1.2 µM -29% | [9]; at 3.7 µM -5% | [9]; at 11.0 µM -15% | [9]; at 33.0 µM 4% | [9]; at 100.0 µM 33% | [10]; [17] -3% | [10]; [18] 7% | [10]; at 50.0 µM 13.8% | [11]; at 1.2 µM 8% | [11]; at 3.7 µM 31% | [11]; [17] -18% | [11]; at 11.0 µM 15% | [11]; at 33.0 µM 4% | [11]; [18] -4% | [11]; at 50.0 µM -22.1% | [11]; at 100.0 µM 39% | [12]; at 1.2 µM -42% | [12]; at 3.7 µM -39% | [12]; at 11.0 µM -38% | [12]; at 33.0 µM -30% | [12]; at 100.0 µM 60% | [13]; at 1.2 µM 4% | [13]; at 3.7 µM 24% | [13]; at 11.0 µM 23% | [13]; at 33.0 µM 24% | [13]; at 100.0 µM 60%
active: [1]; at 11.0 µM 88% | [1]; at 33.0 µM 93% | [1]; at 100.0 µM 95% | [3]; at 11.0 µM 77% | [3]; at 33.0 µM 76% | [3]; at 100.0 µM 79% | [5]; at 11.0 µM 86% | [5]; at 33.0 µM 93% | [5]; [18] 87% | [5]; at 50.0 µM 79.1% | [5]; at 100.0 µM 94% | [6]; at 100.0 µM 77%

N#C/C(=C/N1C(=O)/C(=C/c2ccc([N+](=O)[O-])cc2)SC1=S)c1nc2ccccc2s1
active: [1]; at 100.0 µM 77% | [3]; at 33.0 µM 86% | [3]; at 100.0 µM 87% | [5]; at 50.0 µM 87.3% | [5]; at 100.0 µM 79% | [6]; at 50.0 µM 81.7% | [7]; at 100.0 µM 84% | [8]; at 50.0 µM 85.6% | [11]; at 50.0 µM 86% | [13]; at 100.0 µM 82% | [14]; at 100.0 µM 82% | [15]; at 50.0 µM 87.8% | [16]; at 100.0 µM 82%
inactive: [1]; at 1.2 µM 5% | [1]; at 3.7 µM 9% | [1]; at 11.0 µM 18% | [1]; at 33.0 µM 36% | [2]; at 1.2 µM 4% | [2]; at 3.7 µM 5% | [2]; at 11.0 µM 7% | [2]; at 33.0 µM 18% | [2]; at 100.0 µM 59% | [3]; at 1.2 µM 19% | [3]; at 3.7 µM 45% | [3]; at 11.0 µM 69% | [4]; at 1.2 µM 1% | [4]; at 3.7 µM 3% | [4]; at 11.0 µM 5% | [4]; at 33.0 µM 11% | [4]; at 100.0 µM 66% | [5]; at 1.2 µM -2% | [5]; at 3.7 µM -6% | [5]; [17] -4% | [5]; at 11.0 µM 0% | [5]; at 33.0 µM 40% | [5]; [18] 23% | [6]; at 1.2 µM 9% | [6]; at 3.7 µM 11% | [6]; [17] -1% | [6]; at 11.0 µM 18% | [6]; at 33.0 µM 34% | [6]; [18] 16% | [6]; at 100.0 µM 67% | [7]; at 1.2 µM 3% | [7]; at 3.7 µM 4% | [7]; at 11.0 µM 13% | [7]; at 33.0 µM 40% | [8]; [17] 7% | [8]; [18] 48% | [9]; at 1.2 µM 8% | [9]; at 3.7 µM -1% | [9]; at 11.0 µM 3% | [9]; at 33.0 µM 16% | [9]; at 100.0 µM 55% | [10]; [17] -16% | [10]; [18] 30% | [10]; at 50.0 µM 61.1% | [11]; at 1.2 µM -2% | [11]; at 3.7 µM 4% | [11]; [17] -18% | [11]; at 11.0 µM 9% | [11]; at 33.0 µM 26% | [11]; [18] 34% | [11]; at 100.0 µM 63% | [13]; at 1.2 µM 5% | [13]; at 3.7 µM 6% | [13]; at 11.0 µM 13% | [13]; at 33.0 µM 37% | [14]; at 1.2 µM 11% | [14]; at 3.7 µM 18% | [14]; at 11.0 µM 30% | [14]; at 33.0 µM 61% | [15]; [17] 13% | [15]; [18] 55% | [16]; at 1.2 µM 19% | [16]; at 3.7 µM 33% | [16]; at 11.0 µM 48% | [16]; at 33.0 µM 69%
